Compound activity: PubChem BioAssay, National Center for Advancing Translational Sciences (NCATS)
TDP1 cell CPT: qHTS for Inhibitors of human tyrosyl-DNA phosphodiesterase 1 (TDP1): qHTS in cells in presence of CPT | chicken DT40 Tdp1-/-;hTDP1 cells + 20 nM CPT, ATP luminescence, 48 h | Potency, µM (doses to about 46.2 µM), usual class: inhibitors | actives 12% (n = 420,000) | AID 686979, 2013; further: nearly all actives have a fitted effect of over 55% in size
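Chicken DT40 Tdp1-/- cells complemented with human TDP1, 400 cells/well, exposed to compounds plus 20 nM camptothecin for at least 48 h at 37 C; viability read as ATP content by CellTiter-Glo luminescence.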
DRD3 agonist: qHTS of D3 Dopamine Receptor Agonist: qHTS. D(3) dopamine receptor (Homo sapiens), P35462. D3R DiscoveRx beta-arrestin cells, luminescence, 90 min. max activation, %. actives 0.58% (n = 410,000). AID 652048, 2013; in the data active means max activation above about 30%
Target sequence (P35462 whole entry, looked up): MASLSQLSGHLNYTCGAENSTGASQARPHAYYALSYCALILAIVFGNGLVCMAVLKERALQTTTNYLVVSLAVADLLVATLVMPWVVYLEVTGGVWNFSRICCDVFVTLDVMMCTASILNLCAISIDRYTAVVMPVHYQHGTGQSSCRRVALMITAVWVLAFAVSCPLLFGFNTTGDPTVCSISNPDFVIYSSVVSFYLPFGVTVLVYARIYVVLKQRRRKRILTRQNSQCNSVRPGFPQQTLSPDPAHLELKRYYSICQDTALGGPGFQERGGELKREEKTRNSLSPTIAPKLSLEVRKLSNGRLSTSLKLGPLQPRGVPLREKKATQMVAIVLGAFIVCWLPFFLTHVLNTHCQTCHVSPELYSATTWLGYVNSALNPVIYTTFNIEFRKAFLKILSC
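Cells at 1500/well, incubated overnight, then treated with pinned compounds (dopamine as control) for 90 min at 37 degrees C. DiscoveRx reagent added for 30 - 60 minutes at room temperature; luminescence read.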
TDP1 cell noCPT: qHTS for Inhibitors of human tyrosyl-DNA phosphodiesterase 1 (TDP1): qHTS in cells in absence of CPT. actives 15% (n = 420,000). DT40 Tdp1-/- hTDP1 cells, no CPT, ATP luminescence, 48 h. Potency, µM (series often up to 46.2 µM), actives largely listed as inhibitors. AID 686978, 2013; further: nearly all actives have a fitted effect of over 55% in size
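DT40 Tdp1-/-;hTDP1 cells, no CPT (DMSO vehicle only), 400 cells/well; compounds pin-transferred; ≥48 hr, 37 °C; CellTiter-Glo 30 min RT dark, luminescence read.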
ClpP mod: qHTS Assay for Activators of ClpP; ATP-dependent Clp protease proteolytic subunit (Bacillus subtilis (strain 168)), P80244; actives 1.9% (n = 340,000); Potency, µM (highest dose often 57.5 µM); purified B. subtilis ClpP, FRET peptide cleavage, 20 min; active means well fitted falling curve with a large enough effect; inconclusive means small, poorly fitted or top-dose-only effect; inactive means no such curve, though single readings can be large or run the other way; further: the source files actives as falling curves though it sought activators and does not explain the sign; nearly all actives have a fitted effect of over 65% in size
Target sequence (P80244 whole entry, looked up): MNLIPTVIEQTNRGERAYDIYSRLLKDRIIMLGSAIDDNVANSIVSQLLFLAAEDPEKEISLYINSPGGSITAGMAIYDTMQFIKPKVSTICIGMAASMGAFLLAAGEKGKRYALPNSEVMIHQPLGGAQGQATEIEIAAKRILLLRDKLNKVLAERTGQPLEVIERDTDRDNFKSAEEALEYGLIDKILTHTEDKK
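ClpP 10 microg/mL final, pH 8 Tris/KCl buffer with BSA, glycerol, Tween-20; compound pinned in; FRET-FV substrate; RT 20 min; Ex320/Em430; ΔFRET vs ADEP 5.8 microM, DMSO, no enzyme.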
DRD3 antagonist: qHTS of D3 Dopamine Receptor Antagonist: qHTS; max response, negative = inhibition, %; actives 2.5% (n = 360,000); D3R cells, DiscoveRx beta-arrestin luminescence, antagonist mode; active compounds read low; in the data active means max response below about -50%; inconclusive means no clear call, values can overlap the other calls
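Cells plated overnight at 1500 cells/well, then exposed to library compounds with dopamine controls for 90 minutes at 37 degrees C. DiscoveRx reagent added for 30–60 minutes at room temperature; luminescence read, quantitative HTS format.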
IL-1B inflam inh: qHTS for Inhibitors of Inflammasome Signaling: IL-1-beta AlphaLISA Primary Screen. activity change, % at 57.5 µM. actives 4.7% (n = 360,000). THP-1 LPS/ATP IL-1B secretion, AlphaLISA, 16 h; active compounds read low; in the data active means activity change below about -50%; inconclusive means mostly about -30% to -49%
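THP-1 cells pretreated 1 hr with compounds (up to 57.5 uM final), then stimulated with LPS (250 ng/mL final) plus ATP (1.25 mM final); secreted IL-1B measured by AlphaLISA after 16 hr, decreased signal indicating inhibition.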
Numbers stand for hits; - = inactive; ? = inconclusive; . = not tested or not shown; ! = not confirmed by another sample; [ ] = another dose, or the depositor's remark. In the library only some 21% were active in any assay of this set; here they are far more common. Unless noted, the call rests on the fitted dose curve; in most records, active means well fitted inhibition curve with a large enough effect; inconclusive means small, poorly fitted or top-dose-only effect; inactive means flat fitted curve, though single readings scatter.

SMILES | TDP1 cell CPT | DRD3 agonist | TDP1 cell noCPT | ClpP mod | DRD3 antagonist | IL-1B inflam inh
O=C(O)[C@]1(S(=O)(=O)c2ccccc2)C[C@@H]2ON=C(c3cccc(Br)c3)[C@@H]2C1 | ? | - | - | - | - | -
Cc1ccc(C(=O)Nc2ccc3c(c2)OCO3)cc1S(=O)(=O)N1CCOCC1 | - | - | - | - | - | -
CN1CCN(C(=O)c2cc3ccccc3oc2=O)CC1 | - | - | - | - | - | -
CCN(CC)CCNC(=O)C(=O)NCC(c1cccnc1)N1CCN(c2ccccc2)CC1 (stereo not drawn) | - | - | - | - | . | .
Nc1cc2c(cc1Cl)N(Cc1ccccc1)C(=O)CO2 | - | - | - | - | - | -
COc1ccc(Cl)cc1-n1nnc(-c2nc(-c3ccccc3)no2)c1C | - | - | - | - | . | .
CCOc1ccc(-c2cc3nc(C4CCN(C(=O)OC(C)(C)C)CC4)c(C(=O)Nc4c(C)cccc4C)cn3n2)cc1 | 15µM | - | 13µM | - | . | .
COc1ccc([C@H]2CC(=O)C=C(c3ccccc3-c3ccccc3)C2)cc1 | 23.1µM | - | 23.1µM | - | ? | -
CCOc1ccc(-n2c(-c3ccc(OC)cc3)c[n+]3c2CCCCC3)cc1 | 0.21µM | - | 0.029µM | . | - | -70
COc1ccc(Cl)cc1NC(=O)CCS(=O)(=O)c1cccc2nonc12 | ? | - | ? | - | . | .
COc1ccc(OC)c(C2=CC(=O)C[C@H](c3ccc4c(c3)OCO4)C2)c1 | 7.31µM | - | 10.3µM | - | - | -
Cc1ccc2c(c1)c1c(c(=O)n(Cc3ccccc3)c(=O)n1Cc1cccc(F)c1)n2C | ? | - | ? | - | . | .
CCOC(=O)C1=C(C)Nc2ccccc2N=C1NC(=O)c1oc2ccccc2c1COC | 21µM | - | 16µM | - | - | -
Cc1cc(NS(=O)(=O)c2ccc(NC(=O)Nc3cccc(C(F)(F)F)c3)cc2)no1 | - | - | - | . | - | -
Cc1ccc2oc(-c3cc(NC(=O)CC(C)C)ccc3Cl)nc2c1 | 10µM | - | 12µM | - | . | .
O=C(CCN1C(=O)/C(=C/c2ccccc2F)SC1=S)N[C@@H](CO)Cc1ccccc1 | ? | - | 16.4µM | . | - | -99.3
CCN(CC)S(=O)(=O)c1ccc(N2CCOCC2)c(NC(=O)COc2ccccc2C)c1 | 21µM | - | 18µM | - | - | -56
COc1ccc(Oc2cc(C)c3ccccc3n2)cc1 | - | 30 | - | - | - | -
CCOc1cc2[nH]c(=S)n(C3CC3)c(=O)c2cc1OCC | - | - | ? | - | - | -
CC(O)(COc1ccccc1)c1ccc2c(c1)CN(Cc1cccn1-c1ccccn1)CCO2 (stereo not drawn) | -[9.04 µM] | . | 16µM | . | . | .
Cc1cc(=O)oc(C)c1C(=O)N1CCN(C(c2ccccc2)c2ccccc2)CC1 | 21µM | - | 29µM | - | - | -
CCc1ccc(S(=O)(=O)O)cc1 | - | - | - | . | . | .
Cc1ccc2[nH]c3c(=O)n(CCN4CCOCC4)cnc3c2c1 | - | - | - | ? | - | -
CCOc1ccc(Nc2cc(C)nc3nc(Cc4ccc(Cl)cc4)nn23)cc1 | ? | - | - | - | . | .
CCOC(=O)Nc1ccc2c(CN3CCN(S(=O)(=O)c4ccccc4)CC3)cc(=O)oc2c1 | 13µM | - | ? | ? | - | -
SMILES | TDP1 cell CPT | DRD3 agonist | TDP1 cell noCPT | ClpP mod | DRD3 antagonist | IL-1B inflam inh
CCOC(=O)N1CCN(C(=O)c2ccc3c(c2)N(Cc2ccc(F)cc2)CCS3)CC1 | 8.2µM | - | 9.2µM | - | - | -
O=C1C2CCCCC2C(=O)N1c1ccc(NC2CCN(Cc3ccccc3)CC2)c([N+](=O)[O-])c1 (stereo not drawn) | ? | - | ? | - | - | -
Cc1ccc(NC(=O)c2cccnc2C(=O)O)nc1 | - | - | - | . | - | -
Cc1cc2nc(-c3ccc(=O)[nH]c3)n(Cc3ccccc3)c2cc1C | ? | - | ? | ? | - | -
CCNC(=S)Nc1ccc(Oc2ccccc2)cc1 | ? | - | 18.4µM | - | - | -
COc1ccccc1-c1noc(-c2ccc(NCC3CCCO3)c([N+](=O)[O-])c2)n1 (stereo not drawn) | 18µM | - | 8.2µM | - | . | .
CCN(CC)CC(O)c1ccc2ccc3ccc(O)cc3c2c1 (stereo not drawn) | ? | - | ? | - | - | -61
O=C(/C=C/c1ccc([N+](=O)[O-])cc1)NCc1ccccn1 | ? | - | - | - | - | -
O=S(=O)(Nc1cc(S(=O)(=O)N2CCOCC2)ccc1NCC1CCCO1)c1ccccc1 (stereo not drawn) | - | - | - | - | - | -
COc1ccc(-c2cc(C(=O)Nc3cc(Br)ccc3O)no2)cc1 | ? | - | ? | - | - | -
O=C(Cn1ccn(-c2ccc(F)cc2)c(=O)c1=O)Nc1ccccc1C(F)(F)F | - | - | - | - | . | .
COc1cccc(NC(=O)CSc2nc3c(sc4ccccc43)c(=O)n2CCCN2CCCC2)c1 | ? | - | 10.3µM | - | ? | ?
C=CCNCCCCOc1ccc(Br)cc1C | ? | - | ? | - | ? | -
CCCc1cc(C(=O)Nc2ccc(F)c(Cl)c2)no1 | - | - | ? | . | -51 | -
CCC(=O)OCC(=O)[C@@]1(OC(=O)CC)[C@@H](C)C[C@H]2[C@@H]3CCC4=CC(=O)C=C[C@]4(C)[C@@]3(Cl)[C@@H](O)C[C@@]21C | 24µM | - | 16µM | - | - | -58
COc1ccc(CNC(=O)c2ccc(-c3nc(CSc4ccccc4)c(C)o3)cc2)cc1OC | - | - | - | - | . | .
O=c1[nH]cc(S(=O)(=O)N2CCN(c3ccccc3F)CC2)c(=O)[nH]1 | - | - | - | - | - | -
Cc1cccc(N2CCN(C(=O)CS(=O)(=O)c3cccc4nsnc34)CC2C)c1 (stereo not drawn) | ? | - | ? | - | . | .
COc1ccc(CNc2ncnc3ccc(-c4ccc5c(c4)OCO5)cc23)c(OC)c1 | ? | . | - | . | . | .
NC(=O)c1c(NC(=O)COC(=O)c2ccc(O)c(Cl)c2)sc2c1CCCC2 | 26µM | - | ? | . | - | -
CCOC(=O)C1CCCN(C(=O)c2cnn(-c3ncc4c(n3)-c3ccccc3CC4)c2C)C1 (stereo not drawn) | -[9.04 µM] | . | - | . | . | .
NC(Cc1ccc(Cl)cc1)c1csc(NC(=O)NCC2CCCCC2)n1 (stereo not drawn) | 10.3µM | - | 8.2µM | - | - | -
CC1CC(C)CN(S(=O)(=O)c2ccc(C(=O)Nc3sccc3C(N)=O)cc2)C1 (stereo not drawn) | 18.4µM | - | 20.6µM | - | - | -
